PubChem BioAssay (EPA / NIEHS)
Results filed as inconclusive are left out. Active and inactive are the calls of the source. How the source made its calls: active means hit-call score of the fitted dose curve at least 0.9, where 1 is the maximum; inconclusive means response in the unintended direction; inactive means score below 0.9.

Legend:
[1] = TOX21_p53_BLA_p2_viability: Viability Assessment in the Tox21 HCT-116 p53 Agonism Beta-lactamase Assay, Phase 2 (AID 2283591);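 further: actives lower the ATP signal meaning cytotoxicity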
How it was run: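 Cytotoxicity readout: CellTiter-Glo ATP luminescence, 30 min at room temperature, after the beta-lactamase read. Cells were HCT116 exposed 16 h at 37C to compounds pin-transferred at 217-fold dilution from DMSO stocks.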

[2] = target: Cellular tumor antigen p53 (Homo sapiens) (UniProt P04637); assay: TOX21_p53_BLA_p2_ratio: Tox21 HCT-116 p53 Agonism Beta-lactamase Assay, Ratio, Phase 2 (AID 2283592)
How it was run: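 First, HCT116 reporter cells settle for 5 h at 37C. Next, DMSO compound solutions are pinned in (217-fold dilution) and left 16 h. Finally, CCF4-AM substrate is loaded 2 h at room temperature and the 460/530 nm ratio read.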

[3] = TOX21_p53_BLA_p3_viability: Viability Assessment in the Tox21 HCT-116 p53 Agonism Beta-lactamase Assay, Phase 3 (AID 2283593);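 further: cells exposed to compound for 16 h before reading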
How it was run: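 Cellular ATP was quantified by CellTiter-Glo luminescence, read after 30 min at room temperature. Beforehand, HCT116 cells (4000/well) received compound 5 h post-seeding, 217-fold diluted from DMSO, then incubated 16 h at 37C.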

[4] = target: Cellular tumor antigen p53 (Homo sapiens) (UniProt P04637); assay: TOX21_p53_BLA_p3_ratio: Tox21 HCT-116 p53 Agonism Beta-lactamase Assay, Ratio, Phase 3 (AID 2283596)
How it was run: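 Cells were seeded at 4000/well, rested 5 h at 37C, then dosed with DMSO compound solutions (217-fold dilution) for 16 h. CCF4-AM substrate was loaded for 2 h at room temperature, and the 460/530 nm emission ratio was fitted for gain of signal versus DMSO.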

[5] = TOX21_p53_BLA_p4_viability: Viability Assessment in the Tox21 HCT-116 p53 Agonism Beta-lactamase Assay, Phase 4 (AID 2283597);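 further: hits lower the luminescence signal meaning cytotoxicity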
How it was run: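 4000 HCT116 cells per well; 5 h attachment; compounds from DMSO, 217-fold dilution; 16 h at 37C. Then CCF4-AM, 2 h RT, followed by CellTiter-Glo, 30 min RT, luminescence. Decrease = cytotoxicity.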

[6] = target: Cellular tumor antigen p53 (Homo sapiens) (UniProt P04637); assay: TOX21_p53_BLA_p5_ratio: Tox21 HCT-116 p53 Agonism Beta-lactamase Assay, Ratio, Phase 5 (AID 2283599)
How it was run: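 Beta-lactamase reporter ratio (blue 460 nm over green 530 nm, 405 nm excitation) after 2 h CCF4-AM loading, in HCT-116 cells exposed 16 h at 37 C to compounds pinned at 217-fold dilution. Increases relative to DMSO baseline scored.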

[7] = TOX21_p53_BLA_p5_viability: Viability Assessment in the Tox21 HCT-116 p53 Agonism Beta-lactamase Assay, Phase 5 (AID 2283600)
How it was run: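 Decreased CellTiter-Glo luminescence denotes lost viability. Exposure: 16 h at 37C, 5% CO2, with compounds from DMSO stocks diluted 217-fold in wells of 4000 cells.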

[8] = target: Cellular tumor antigen p53 (Homo sapiens) (UniProt P04637); assay: TOX21_p53_BLA_p4_ratio: Tox21 HCT-116 p53 Agonism Beta-lactamase Assay, Ratio, Phase 4 (AID 2283601)
How it was run: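 Signal is the blue/green (460nm/530nm) ratio of cleaved versus uncleaved CCF4-AM substrate, read after 2 h substrate loading. Cells were HCT116 carrying the p53-responsive beta-lactamase reporter, dosed 16 h at 37C, 5% CO2; CellTiter-Glo measured in parallel.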

Measured: AC50

Cellular tumor antigen p53 (Homo sapiens), sequence (P04637 whole entry, looked up): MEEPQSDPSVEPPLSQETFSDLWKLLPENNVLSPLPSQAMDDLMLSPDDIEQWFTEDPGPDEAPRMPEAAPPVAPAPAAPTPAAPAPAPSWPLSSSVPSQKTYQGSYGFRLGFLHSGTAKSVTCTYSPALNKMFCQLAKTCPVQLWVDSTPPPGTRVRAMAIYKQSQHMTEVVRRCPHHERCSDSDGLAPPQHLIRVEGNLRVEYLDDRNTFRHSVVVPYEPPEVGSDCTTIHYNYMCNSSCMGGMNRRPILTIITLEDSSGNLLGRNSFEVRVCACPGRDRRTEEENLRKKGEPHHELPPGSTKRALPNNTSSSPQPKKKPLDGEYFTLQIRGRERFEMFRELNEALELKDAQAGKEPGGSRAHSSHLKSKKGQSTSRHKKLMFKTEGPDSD

Cc1nnc(NS(=O)(=O)c2ccc(N)cc2)s1
inactive: [1] | [2] | [3] | [4] | [5] | [6] | [7] | [8]

CC(C)(C#N)Nc1nc(Cl)nc(NC2CC2)n1
inactive: [1] | [2] | [3] | [4] | [5] | [6] | [7] | [8]

CC1CCCO1 (configuration not stated)
inactive: [1] | [2] | [3] | [4] | [5] | [7] | [8]
active: [6] 85.2 µM

CC(C)(C)CC(C)(C)c1ccccc1O
active: [1] 74.6 µM | [2] 75.3 µM | [3] 68.9 µM | [4] 77.8 µM | [5] 65.9 µM | [6] 81.5 µM | [7] 68 µM | [8] 81.7 µM

CCN1/C(=C/C=C/c2sc3ccccc3[n+]2CC)Sc2ccccc21
active: [2] 9.06 µM | [3] 4.58 µM | [4] 23.5 µM | [5] 20 µM | [6] 11.5 µM | [8] 12.9 µM
inactive: [1] | [7]

Nc1[nH]c(=O)ncc1F
inactive: [1] | [2] | [3] | [4] | [5] | [6] | [7] | [8]

c1ccc(C(O[C@H]2CCCN(CCc3ccc4c(c3)OCO4)C2)c2ccccc2)cc1
inactive: [1] | [2] | [3] | [4] | [5] | [6] | [7] | [8]

O=C1CCc2ccc(OCCCCN3CCN(c4cccc(Cl)c4Cl)CC3)cc2N1
inactive: [1] | [2] | [4] | [5] | [6] | [8]
active: [3] 23 µM | [7] 23 µM

O=C1C=CC(=O)N1
inactive: [1] | [7]
active: [2] 73.5 µM | [3] 69.8 µM | [4] 70.8 µM | [5] 79.4 µM | [6] 82.4 µM | [8] 70.3 µM

CCCCOc1ccc(C(=O)CCN2CCCCC2)cc1
active: [5] 6.37 µM
inactive: [1] | [2] | [3] | [4] | [6] | [7] | [8]

COc1cc(O)cc(O)c1
inactive: [1] | [2] | [3] | [4] | [5] | [6] | [7] | [8]

Cc1cccc(N(C)C(=S)Oc2ccc3c(c2)CCC3)c1
inactive: [1] | [2] | [3] | [4] | [5] | [6] | [7] | [8]

C#C[C@]1(O)CC[C@H]2[C@@H]3[C@H](C)CC4=C(CCC(=O)C4)[C@H]3CC[C@@]21C
inactive: [1] | [2] | [3] | [4] | [5] | [6] | [7] | [8]

NC(=S)N=Nc1ccc(NN=C(N)N)cc1
inactive: [1] | [2] | [3] | [4] | [5] | [6] | [7] | [8]

CCCC(c1cc(C(C)(C)C)c(O)cc1C)c1cc(C(C)(C)C)c(O)cc1C
active: [1] 15 µM | [2] 32.8 µM | [3] 19.5 µM | [4] 30.6 µM | [5] 9.81 µM | [6] 32.2 µM | [7] 17.2 µM | [8] 19.7 µM

N#CCc1cccc(C(F)(F)F)c1
inactive: [1] | [2] | [3] | [4] | [5] | [6] | [7] | [8]

CC(O)COC(C)(C)C (configuration not stated)
inactive: [1] | [2] | [3] | [4] | [5] | [6] | [7] | [8]

CC[C@H]1OC(=O)C[C@@H](O)[C@H](C)[C@@H](O[C@@H]2O[C@H](C)[C@@H](O[C@H]3C[C@@](C)(O)[C@@H](O)[C@H](C)O3)[C@H](N(C)C)[C@H]2O)[C@@H](CC=O)C[C@@H](C)C(=O)/C=C/C(C)=C/[C@@H]1CO[C@@H]1O[C@H](C)[C@@H](O)[C@@H](OC)[C@H]1OC
inactive: [1] | [2] | [3] | [4] | [5] | [6] | [7] | [8]

CC[C@@H](C(=O)O)[C@@H]1O[C@@H]([C@@H](C)[C@H](O)[C@H](C)C(=O)[C@H](CC)[C@H]2O[C@]3(C=C[C@@H](O)[C@]4(CC[C@@](C)([C@H]5CC[C@](O)(CC)[C@H](C)O5)O4)O3)[C@H](C)C[C@@H]2C)[C@@H](C)C[C@@H]1C
active: [2] 4.53 µM | [4] 7.64 µM | [6] 7.63 µM | [8] 5.21 µM
inactive: [1] | [3] | [5] | [7]
